In PubChem BioAssay (NCI):
Compounds without any hit were thinned out: in the full panel of roughly 83,000, 20% have a hit.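 In brief: 96-well plates, 48 h treatment, single concentration, percent growth endpoint.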 Calls of active or inactive are those of the source. How the source made its calls: active means growth percent below 10; inactive means the rest.

Legend:
Assay in all cases: NCI-60 one-dose screen, 48 h (100 = growth as untreated, 0 = no growth, -100 = all killed)
NCI-H23 lung = details: 10 µM unless noted
NCI-H226 lung = details: 10 µM unless noted
NCI-H322M lung = details: 10 µM unless noted
NCI-H460 lung = details: 10 µM unless noted
HOP-92 NSCLC = details: 10 µM unless noted
A549/ATCC NSCLC = details: 10 µM unless noted
786-0 renal = details: 10 µM unless noted
COLO 205 colon = details: 10 µM unless noted
HOP-62 NSCLC = details: 10 µM unless noted
NCI-H522 lung = details: 10 µM

Measured: growth

COc1cnc2c(c1)C(=O)c1c-2n(CCCN2CCC(O)CC2)c(=O)c2cc(F)ccc12
active: NCI-H23 lung -19.9% | NCI-H226 lung -83.7% | NCI-H322M lung -3.95% | NCI-H460 lung -44.5% | HOP-92 NSCLC -7.92% | A549/ATCC NSCLC -77.5% | 786-0 renal -45.9% | COLO 205 colon -10.9%

CCOC(=O)c1cc2oc(/C=C/c3cc(=O)c4cc(Cl)ccc4o3)cc2[nH]1
inactive: NCI-H23 lung 98.6% | NCI-H226 lung 76.9% | NCI-H322M lung 108% | NCI-H460 lung 88.9% | A549/ATCC NSCLC 99% | 786-0 renal 97.7% | COLO 205 colon 93.9%
active: HOP-92 NSCLC -17.9%

N[C@H](CS)C(=O)O
inactive: NCI-H23 lung 102% | NCI-H226 lung 105% | NCI-H322M lung 83.8% | NCI-H460 lung 103% | HOP-92 NSCLC 86.4% | A549/ATCC NSCLC 99.5% | 786-0 renal 105% | COLO 205 colon 120%

O=C1C=CC(=O)N1c1ccccn1
inactive: NCI-H23 lung 102% | NCI-H322M lung 110% | HOP-62 NSCLC 113% | NCI-H460 lung 106% | HOP-92 NSCLC 104% | A549/ATCC NSCLC 96.9% | 786-0 renal 105% | COLO 205 colon 112%

C=C(CN1CCc2c([nH]c3ccccc23)C1)c1ccc(C(=O)Nc2ccon2)cc1
active: NCI-H522 lung -15%
inactive: NCI-H23 lung 85.9% | NCI-H322M lung 125% | HOP-62 NSCLC 88.2% | NCI-H460 lung 101% | HOP-92 NSCLC 31.5% | 786-0 renal 96% | COLO 205 colon 83.6%

CN1C(=O)C(C2=NN(C=O)C(c3ccc(F)cc3)C2)C(=O)N(C)C1=O (centres undefined)
inactive: NCI-H23 lung 99% | NCI-H322M lung 106% | HOP-62 NSCLC 84.4% | NCI-H460 lung 102% | HOP-92 NSCLC 91.7% | A549/ATCC NSCLC 74.7% | 786-0 renal 100% | COLO 205 colon 104%

C[C@]12CCC(=O)C=C1CCC1C2[C@@H](O)C[C@@]2(C)C1CC[C@]2(O)C(=O)COC(=O)CCC(=O)O (some centres undefined)
inactive: NCI-H23 lung 106% | NCI-H322M lung 95.4% | HOP-62 NSCLC 112% | NCI-H460 lung 102% | HOP-92 NSCLC 60.6% | NCI-H522 lung 107% | 786-0 renal 116% | COLO 205 colon 110%

COc1cc(/C(Cl)=C/C=C/C(=O)c2c(C)[n+]([O-])c3ccc(Cl)cc3[n+]2[O-])cc(OC)c1OC
active: HOP-62 NSCLC 7.24% | NCI-H522 lung -33.4% | COLO 205 colon -14.8%
inactive: NCI-H23 lung 63.7% | NCI-H322M lung 96.3% | NCI-H460 lung 56.6% | HOP-92 NSCLC 68.8% | 786-0 renal 35.1%

COc1cc(/C=C2\CN(C)CC3=C2Nc2nc(SC)[nH]c(=O)c2C3c2cc(OC)c(OC)c(OC)c2)cc(OC)c1OC (centres undefined)
inactive: NCI-H23 lung 49.4% | NCI-H322M lung 86.7% | HOP-62 NSCLC 69.8% | NCI-H460 lung 10.1% | HOP-92 NSCLC 82.7% | NCI-H522 lung 37.8% | 786-0 renal 67.4% | COLO 205 colon 31.2%

CCOc1cc(CCNS(=O)(=O)c2ccc(C)cc2)c(C(C)=O)cc1OCC
inactive: NCI-H23 lung 89.3% [100 µM] | NCI-H322M lung 108% [100 µM] | HOP-62 NSCLC 96.6% [100 µM] | NCI-H460 lung 76.9% [100 µM] | A549/ATCC NSCLC 74.8% [100 µM] | 786-0 renal 74.9% [100 µM] | COLO 205 colon 95.9% [100 µM]
active: HOP-92 NSCLC -5.84% [100 µM]

O=C1NC(=S)S/C1=C\c1cc(Br)ccc1O
inactive: NCI-H23 lung 84.7% | NCI-H322M lung 92.3% | HOP-62 NSCLC 81.6% | NCI-H460 lung 102% | HOP-92 NSCLC 75.7% | A549/ATCC NSCLC 107% | 786-0 renal 109% | COLO 205 colon 95%

Cc1csc(C#Cc2cncc(O)c2)n1
inactive: NCI-H23 lung 111% | NCI-H322M lung 113% | HOP-62 NSCLC 110% | NCI-H460 lung 121% | HOP-92 NSCLC 121% | A549/ATCC NSCLC 108% | 786-0 renal 105% | COLO 205 colon 105%

COc1ccc(-c2nc3sc4c(c3c(=O)[nH]2)CCCCCC4)cc1
inactive: NCI-H23 lung 80.7% | NCI-H322M lung 74.4% | NCI-H460 lung 33.2% | HOP-92 NSCLC 73.2% | A549/ATCC NSCLC 50.3% | 786-0 renal 80.1% | COLO 205 colon 35.4%

COc1cccc2c1C(=O)c1c(O)c3c(c(O)c1C2=O)C[C@@](O)(C(C)=O)C[C@@H]3O[C@H]1C[C@H](N)[C@H](O)[C@H](C)O1
active: NCI-H23 lung -67.3% | NCI-H322M lung -19.9% | HOP-62 NSCLC -50.2% | NCI-H460 lung -3.01% | HOP-92 NSCLC -28% | NCI-H522 lung -89.3% | 786-0 renal -9.97% | COLO 205 colon -85.8%

COc1ccc(C2=NN(C=O)C(c3cccc(Nc4ccnc5cc(Cl)ccc45)c3)C2)cc1 (centres undefined)
inactive: NCI-H23 lung 23.5% | NCI-H322M lung 45.8% | HOP-62 NSCLC 13.2% | NCI-H460 lung 14.3% | HOP-92 NSCLC 36.9% | A549/ATCC NSCLC 30.2% | 786-0 renal 28.5%
active: COLO 205 colon 0.0234%

O=C(NC1CCS(=O)(=O)C1)c1ccc(C(=O)c2ccccc2)cc1 (centres undefined)
inactive: NCI-H23 lung 98.9% | NCI-H322M lung 128% | HOP-62 NSCLC 101% | NCI-H460 lung 104% | HOP-92 NSCLC 101% | NCI-H522 lung 90.9% | 786-0 renal 101% | COLO 205 colon 102%

CCOc1cc(/C=C/C(=O)CC(=O)/C=C/c2ccc(OC(=O)CNc3nc4ccc(OC)cc4s3)c(OCC)c2)ccc1OC(=O)CNc1nc2ccc(OC)cc2s1
inactive: NCI-H23 lung 55.7% | NCI-H322M lung 88.6% | HOP-62 NSCLC 63.9% | NCI-H460 lung 57.5% | HOP-92 NSCLC 90.9% | A549/ATCC NSCLC 48.2% | 786-0 renal 32.2% | COLO 205 colon 109%

COc1cnc2c(c1)C(=O)c1c-2n(CCCN2CCNCC2)c(=O)c2cc(F)ccc12
inactive: NCI-H322M lung 13.7%
active: NCI-H23 lung -3.16% | HOP-62 NSCLC -8.55% | NCI-H460 lung -58.4% | HOP-92 NSCLC -7.94% | A549/ATCC NSCLC -70.4% | 786-0 renal -94.3% | COLO 205 colon -10.5%

CC(=O)Nc1ccc(C(=O)COc2ccc(/C=C3\CCc4ccccc4C3=O)cc2)cc1
inactive: NCI-H23 lung 108% | NCI-H322M lung 108% | HOP-62 NSCLC 113% | NCI-H460 lung 124% | HOP-92 NSCLC 114% | NCI-H522 lung 92.4% | 786-0 renal 97% | COLO 205 colon 143%

O=C(Nc1ccc2c(c1)C(=O)c1ccccc1-2)c1ccccc1
inactive: NCI-H23 lung 95% | NCI-H322M lung 101% | HOP-62 NSCLC 44.3% | NCI-H460 lung 87.4% | HOP-92 NSCLC 82.1% | A549/ATCC NSCLC 100% | 786-0 renal 52.1% | COLO 205 colon 97.8%

C1=C(Cc2ccccc2)n2cnc3ncnc(c32)S1
inactive: NCI-H23 lung 61.3% | NCI-H322M lung 73% | HOP-62 NSCLC 39.9% | NCI-H460 lung 83.8% | HOP-92 NSCLC 56.6% | A549/ATCC NSCLC 87.3% | 786-0 renal 29.3% | COLO 205 colon 82%

C/C(=C\CCc1ccoc1)CC/C=C(\C)CCCC1COC(=O)C1 (centres undefined)
inactive: NCI-H23 lung 106% | NCI-H226 lung 104% | NCI-H322M lung 88.9% | NCI-H460 lung 98.8% | HOP-92 NSCLC 88% | A549/ATCC NSCLC 97% | 786-0 renal 101% | COLO 205 colon 109%

CCOC(=O)c1sc(NC(=O)COc2cccc(/C=C3\CCc4cc(OC)ccc4C3=O)c2)nc1C
inactive: NCI-H23 lung 89.5% | NCI-H322M lung 99.8% | HOP-62 NSCLC 96.5% | NCI-H460 lung 80.8% | HOP-92 NSCLC 72.5% | NCI-H522 lung 43.9% | 786-0 renal 88.1% | COLO 205 colon 135%

c1ccc(COc2ccc(Nc3ncnc4c3cnn4-c3ccccc3)cc2)cc1
inactive: NCI-H23 lung 109% | NCI-H322M lung 84.1% | HOP-62 NSCLC 104% | NCI-H460 lung 93.7% | HOP-92 NSCLC 98.8% | A549/ATCC NSCLC 104% | 786-0 renal 100% | COLO 205 colon 107%

CN(C)c1ncnc2c1ncn2C1CCCCO1 (centres undefined)
inactive: NCI-H23 lung 101% | NCI-H322M lung 98.9% | HOP-62 NSCLC 110% | NCI-H460 lung 113% | HOP-92 NSCLC 71% | A549/ATCC NSCLC 104% | 786-0 renal 99.4% | COLO 205 colon 98.3%

COc1cc(C2CC(c3ccc(C)cc3)=NN2C=O)ccc1OCCN(C)C (centres undefined)
inactive: NCI-H23 lung 106% | NCI-H322M lung 94.3% | NCI-H460 lung 99% | HOP-92 NSCLC 77.7% | A549/ATCC NSCLC 84.6% | 786-0 renal 101% | COLO 205 colon 95.8%

O=c1[nH]c(N2CCC(Cc3ccccc3)CC2)nc2sc3c(c12)CCCC3
inactive: NCI-H23 lung 95.9% | NCI-H322M lung 97.1% | HOP-62 NSCLC 94.5% | NCI-H460 lung 102% | HOP-92 NSCLC 91.2% | A549/ATCC NSCLC 77.5% | 786-0 renal 105% | COLO 205 colon 105%

C[C@@H]1C[C@@H]([C@@H](CC2CC(=O)NC(=O)C2)OC(=O)CC(=O)c2ccccc2)C(=O)[C@@H](C)C1
active: NCI-H322M lung -19.5% | HOP-92 NSCLC 9.2% | A549/ATCC NSCLC 1.76% | 786-0 renal 1.2%
inactive: NCI-H23 lung 13.9% | HOP-62 NSCLC 13.5% | NCI-H460 lung 12.1% | COLO 205 colon 10.2%

CNc1nc(NC2CCCC2)nc(Sc2ccc(OC)cc2)n1
inactive: NCI-H23 lung 39.4% [100 µM] | NCI-H322M lung 68.5% [100 µM] | HOP-62 NSCLC 53.4% [100 µM] | NCI-H460 lung 10.2% [100 µM] | A549/ATCC NSCLC 20.3% [100 µM] | 786-0 renal 13% [100 µM] | COLO 205 colon 22.5% [100 µM]
active: HOP-92 NSCLC -42.7% [100 µM]

CC(C)C[C@H](NC(=O)/C=C/Cn1ccc2ccccc2c1=O)B(O)O
inactive: NCI-H23 lung 56.3% | NCI-H322M lung 85.4% | HOP-62 NSCLC 44.8% | NCI-H460 lung 84.6% | HOP-92 NSCLC 99.7% | A549/ATCC NSCLC 69% | 786-0 renal 55.1% | COLO 205 colon 49.7%

COP(=O)(OC)C(c1ccc(O)cc1)(c1ccc(O)cc1)c1ccc(O)cc1
inactive: NCI-H23 lung 114% | NCI-H322M lung 103% | HOP-62 NSCLC 83.3% | NCI-H460 lung 113% | HOP-92 NSCLC 79.3% | A549/ATCC NSCLC 99.9% | 786-0 renal 82.4% | COLO 205 colon 123%

O=C(CNC(=O)c1cccc2ccccc12)Nc1ccccc1Cc1ccccc1
inactive: NCI-H23 lung 52.1% [5 µM] | NCI-H322M lung 78.4% [5 µM] | HOP-62 NSCLC 36.4% [5 µM] | NCI-H460 lung 17.9% [5 µM] | HOP-92 NSCLC 53.5% [5 µM] | A549/ATCC NSCLC 27% [5 µM] | 786-0 renal 45.3% [5 µM] | COLO 205 colon 29.4% [5 µM]
